Hit rate of the full screen: of about 96,000 compounds, about 19,000 (20%) were called active.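 The calls were made as follows: active = blocking of liver enzyme CYP2C9 beyond about 50% at 5 µM (limit read from the data); inactive = the rest.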 These entries were drawn from the full list.
molecular target: Cytochrome P450 2C9 (Homo sapiens) (UniProt P11712); assay: blockers of cytochrome P450 2C9 activity – biochemical, luminescence, ADME assay, primary screen (AID 777); settings: CYP2C9 Supersomes, luciferin-H conversion, at 5 µM, hits give high values
Sequence (P11712 whole entry, looked up): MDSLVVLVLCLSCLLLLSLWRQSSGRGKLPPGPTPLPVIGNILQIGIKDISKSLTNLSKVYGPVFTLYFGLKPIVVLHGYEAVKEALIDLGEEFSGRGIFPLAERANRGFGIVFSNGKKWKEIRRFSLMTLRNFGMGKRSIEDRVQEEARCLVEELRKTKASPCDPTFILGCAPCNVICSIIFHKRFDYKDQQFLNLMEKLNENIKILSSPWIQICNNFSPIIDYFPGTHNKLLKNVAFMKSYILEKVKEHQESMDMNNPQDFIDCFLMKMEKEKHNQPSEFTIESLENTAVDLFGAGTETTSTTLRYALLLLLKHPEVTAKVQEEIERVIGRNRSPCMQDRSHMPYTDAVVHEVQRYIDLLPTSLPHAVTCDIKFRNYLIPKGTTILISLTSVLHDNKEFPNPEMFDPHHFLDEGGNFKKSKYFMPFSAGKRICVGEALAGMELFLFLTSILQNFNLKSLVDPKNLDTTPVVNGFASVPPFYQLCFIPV

Row | SMILES | inhibition
1 | COc1ccc(N2CCN(CCNC(=O)c3nnc(Cc4c(F)cccc4Cl)o3)CC2)cc1 | 66.3% (active)
2 | O=[N+]([O-])c1ccc(NCCCN2CCOCC2)c(Cl)c1 | 6.4% (inactive)
3 | Cc1cc([N+](=O)[O-])c(-c2ccc(/C=N/n3cnnc3)o2)cc1Cl | 77% (active)
4 | CCn1c(SC)nc(O)c(C(c2ccc(OC)c(O)c2)c2c(O)nc(SC)n(CC)c2=O)c1=O | 23.3% (inactive)
5 | CCOc1ccc(NC(=O)N(CCC(C)C)C(C)c2ccco2)cc1 (centres undefined) | 43.6% (inactive)
6 | CC(=O)N1CC2(C)CN(C(C)=O)CC(C)(C1)C2=O | -0.1% (inactive)
7 | O=C1CSC(=O)N1CCOCCN1C(=O)CSC1=O | 7.2% (inactive)
8 | O=[N+]([O-])c1c(NCCO)cc(Sc2nc3ccccc3s2)c2nonc12 | 12.3% (inactive)
9 | Cc1ccc(SCC2=NNC(=O)C2)cc1 | -7.3% (inactive)
10 | O=C(CSc1ncccn1)NC(=O)NCc1ccccc1 | 5.8% (inactive)
11 | CC(C)(C)NC(=O)c1cc(NC(=O)c2ccco2)cc(NC(=O)c2ccco2)c1 | 64.8% (active)
12 | Cc1ccc(-n2c(SCC(=O)Nc3ccc4c(c3)OCO4)nnc2-c2ccccn2)cc1 | 43% (inactive)
13 | CN(C)Cc1ccccc1C1(O)c2ccccc2CSc2ccccc21 (centres undefined) | 51% (active)
14 | Cc1cccc(NC(=O)c2cc(N3C(=O)CCC3=O)ccc2Cl)n1 | 20.2% (inactive)
15 | S=c1[nH]nc(-c2ccc(Cl)cc2)n1CC1CCCO1 (centres undefined) | 15.7% (inactive)
16 | N#Cc1ccc(Oc2cc(C(F)(F)F)nc(-c3ccccn3)n2)cc1 | 42% (inactive)
17 | COc1ccc(NC(=O)CSc2nnc(-c3cccs3)n2Cc2ccco2)cc1OC | 30.5% (inactive)
18 | CCOc1ccc2cc(C#N)c(SCC(=O)OC)nc2c1 | 21.4% (inactive)
19 | Cc1ccc(-c2nnc(C)c(N3CC(C)OC(C)C3)n2)cc1 (centres undefined) | 17.3% (inactive)
20 | O=C(NC(Nc1nc2ccc([N+](=O)[O-])cc2s1)(C(F)(F)F)C(F)(F)F)c1ccccc1 | 97.4% (active)
21 | CCC(C(=O)NC1CCCC1)N(C(=O)c1snc(C(N)=O)c1N)c1ccc2c(c1)OCCO2 (centres undefined) | 14.7% (inactive)
22 | CCn1c(SCC(=O)Nc2nc3ccc(OC)cc3s2)nnc1-c1ccoc1C | 68.2% (active)
23 | CCOC(=O)Nc1ccc2c(c1)N(C(=O)CN1CCN3CCCC3C1)c1ccccc1CC2 (centres undefined) | 0.1% (inactive)
24 | O=C(Cn1cc(/C=N/NC(=O)c2cccc(C(F)(F)F)c2)c2ccccc21)Nc1ccc(F)cc1 | 23.8% (inactive)
25 | O=c1[nH]c(=O)n(Cc2ccco2)c2c1C(C(F)(F)F)(C(F)(F)F)N=C(c1ccco1)N2 | 1.8% (inactive)

Row | SMILES | inhibition
26 | O=C(CN1C(=O)CC(c2ccccc2)=Nc2ccccc21)NC1CCCCC1 | 52.3% (active)
27 | O=S(N1CCCCCC1)C12CC3CC(CC(C3)C1)C2 (centres undefined) | 9.9% (inactive)
28 | C/C(N)=C(\C#N)C(=O)NCCc1ccccn1 | -7.1% (inactive)
29 | CCNCc1cc2cc(C)ccc2[nH]c1=O | 9.6% (inactive)
30 | CCc1nc(C)ccc1OCC(=O)N(CC)CC | -6.3% (inactive)
31 | CCC(c1nnnn1Cc1ccco1)N(CCc1ccccc1)Cc1cc2cccc(C)c2[nH]c1=O (centres undefined) | 29% (inactive)
32 | Cn1c(SCC(=O)c2cccs2)nnc1-c1ccco1 | -12.6% (inactive)
33 | CC(=O)N(CC1CCCO1)C1(C(=O)NC2CCCC2)CCCCC1 (centres undefined) | -7.3% (inactive)
34 | CCCC(=O)Nc1ccc2c(c1)nc1n2CCSC1 | 3.2% (inactive)
35 | COc1cccc(CNc2nc3nc4c(c(=O)n3[nH]2)CCC4)c1 | 15.1% (inactive)
36 | O=C1CC(c2ccccc2)CC(O)=C1C=NCCN1CCOCC1 (centres undefined) | -8.2% (inactive)
37 | Cc1ccc(NC(=O)CN2CCc3ccccc3C2)cc1 | 87.4% (active)
38 | O=C(NCc1ccccc1)C1CCCN(S(=O)(=O)c2cccs2)C1 (centres undefined) | 81.9% (active)
39 | Cc1cc(C)c(C#N)c(SCc2[nH]nc3c2C(c2ccccc2)C(C#N)=C(N)O3)n1 (centres undefined) | 18.4% (inactive)
40 | Cc1nn(-c2ccccc2)c2sc(C(=O)N(Cc3ccco3)C(C)C(=O)NC(C)(C)C)cc12 (centres undefined) | 65.2% (active)
41 | CC(CN1CCOCC1)c1ccccc1 (centres undefined) | 2.7% (inactive)
42 | Cc1nnc(C)n1/N=C/c1ccc(C(C)C)cc1 | 8.3% (inactive)
43 | Cc1nn(-c2cc(Cl)ccc2N)c(=O)c2ccccc12 | 2.2% (inactive)
44 | Cc1ccc(Cn2c(NC(=O)c3ccco3)nc3ccccc32)cc1 | -10.6% (inactive)
45 | COc1ccc(/C(O)=C2/C(=O)C(=O)N(c3nc(C)c(C)s3)C2c2ccco2)cc1 (centres undefined) | 70.5% (active)
46 | O=C(N/N=C/c1ccc(O)c(O)c1)C1c2ccccc2Oc2ccccc21 | 55.2% (active)
47 | O=C(COC(=O)c1ccc(Oc2ccccc2)cc1)Nc1nnc(-c2ccccc2)o1 | 89.1% (active)
48 | O=C(Nc1cccc2ccccc12)c1onc2c1CCCC2 | -38.6% (inactive)
49 | CNC(=O)c1nnc(Cc2ccc(Cl)cc2)o1 | 5% (inactive)
50 | O=C(NCc1ccco1)c1cnn2c(C(F)(F)F)cc(-c3ccco3)nc12 | 17.5% (inactive)

Row | SMILES | inhibition
51 | CCC(C)NC(=O)C1CCC(=O)N1Cc1ccc(C)cc1 (centres undefined) | 3.2% (inactive)
52 | CCOC(=O)C1CCN(C(=O)Cn2cc(C#N)c3ccccc32)CC1 | -6.6% (inactive)
53 | CCCn1c(=O)c(-c2ccccc2)c(O)c2ccccc21 | 1.5% (inactive)
54 | CCNC(=O)CN(c1ccc(C)cc1)S(=O)(=O)c1ccc(SC)cc1 | 26.9% (inactive)
55 | Cc1c(C(=O)NCc2ccccc2)cnn1-c1ccccc1 | -4% (inactive)
56 | CCOC1CCCCC1NS(=O)(=O)c1ccc(Cl)cc1 (centres undefined) | 5.6% (inactive)
57 | Cn1c(-c2ccco2)nc2cc3ccccc3cc21 | 26.1% (inactive)
58 | CN(C)/C=C/C(=O)c1ccccc1F | 14.6% (inactive)
59 | CCOC(=O)c1sc(=S)n(-c2cccc(OC)c2)c1N | -20.4% (inactive)
60 | COc1ccc(-c2nc(CCNC(=O)c3ccc(Br)o3)cs2)cc1 | 62.2% (active)
61 | CCOC(=O)N1CC=C2C(C#N)=C(N)C(C#N)(C#N)[C@H](c3cccs3)[C@H]2C1 | 11.7% (inactive)
62 | COC(=O)Nc1c(C)n(C)n(-c2ccccc2)c1=O | -15.1% (inactive)
63 | O=C(Nc1ccc(Cl)c(Cl)c1)N1CC=C(c2ccccc2)CC1 | 46.1% (inactive)
64 | CCC(Sc1nncn1C)C(=O)Nc1nnc(-c2ccc(Cl)cc2)s1 (centres undefined) | 32.9% (inactive)
65 | O=C(O)C1CC=CCC1C(=O)NCCc1ccccc1 (centres undefined) | -21.1% (inactive)
66 | CCCCCCn1c(SCC(=O)c2ccccc2)nc2c1c(=O)[nH]c(=O)n2C | 18.7% (inactive)
67 | FC(F)(F)c1cccc(-c2cc3ccccc3nc2N2CCCC2)c1 | 11.5% (inactive)
68 | Cc1nn(C)cc1/C=N/NC(=O)c1sc2ccccc2c1Cl | 23.6% (inactive)
69 | COc1ccc(N2CCN(C(=O)CSc3nnc4ncccn34)CC2)cc1 | 18.5% (inactive)
70 | Cc1ccc(S(=O)(=O)NC(C)C(=O)Nc2ccccc2C(=O)N2CCCC2)cc1 (centres undefined) | 44.1% (inactive)
71 | CCCn1c(SCC(=O)Nc2c(C)cccc2C)nnc1C(C)C | 4.1% (inactive)
72 | O=C(NCC1CCCO1)/C(=C\c1ccco1)NC(=O)c1ccccc1 (centres undefined) | -18.8% (inactive)
73 | Cc1ccccc1CSCCNC(=O)c1ccc(N(C)S(=O)(=O)c2ccccc2)cc1 | 94.3% (active)
74 | COc1nc(N=C(N)N)nc2c(C)cccc12 | -9.5% (inactive)
75 | O=C(NCc1ccco1)c1nc2ncccn2n1 | -9.7% (inactive)

Row | SMILES | inhibition
76 | COC(=O)c1c(NC(=O)c2cccs2)sc2c1CCCC2 | 58.4% (active)
77 | O=C1[C@@H]2C(Cc3ccc(O)cc3)NC3(C(=O)Nc4ccc(F)cc43)[C@@H]2C(=O)N1c1ccc(F)cc1 (some centres undefined) | 50.6% (active)
78 | CCOc1cc2[nH]c(=S)n(Cc3ccc(C(=O)NCCOC)cc3)c(=O)c2cc1OCC | -7.8% (inactive)
79 | CC(C)c1nc2oc3c(N4CCN(C)CC4)ncnc3c2c2c1CCC2 | 24% (inactive)
80 | Cn1cccc1C(=O)Nc1nccs1 | 2.9% (inactive)
81 | COCCNC(=O)Cn1cc2c(n1)CCCCC2 | 1.8% (inactive)
82 | Cc1nnc(SCc2cc(=O)[nH]c(N3CCN(Cc4ccccc4)CC3)n2)s1 | 56.4% (active)
83 | CC(C)Cn1cnc2c1c(=O)n(CC(O)c1ccccc1)c(=O)n2CC(C)C (centres undefined) | -5.7% (inactive)
84 | CCc1nnc(NC(=O)CSc2nnc(-c3ccncc3)n2Cc2ccccc2)s1 | 26.1% (inactive)
85 | O=C(c1cccc(F)c1)N1CCN(c2ccc([N+](=O)[O-])c(N3CCCCC3)c2)CC1 | 80.7% (active)
86 | O=C(N1CCOCC1)N(Cc1ccccc1)c1ccccn1 | 8.5% (inactive)
87 | CN(c1ccc(C(=O)NCCC2=CCCCC2)cc1)S(C)(=O)=O | -11.3% (inactive)
88 | Clc1ccccc1SCc1nc2ccccc2[nH]1 | 36.9% (inactive)
89 | COc1ccc(OC(C)C(=O)Nc2cccnc2)cc1 (centres undefined) | 3.3% (inactive)
90 | Cc1ccn2cc(C(=O)NC3CCN(Cc4ccccc4)CC3)nc2c1 | 16.4% (inactive)
91 | CCCOc1ccc2c3c(c(=O)oc2c1OCCC)CCC3 | -0.6% (inactive)
92 | C=C(C)Cn1c(N2CCN(CC)CC2)nc2c1c(=O)[nH]c(=O)n2C | -14.5% (inactive)
93 | CCSC1=C(C#N)C(=O)n2c1cc1c2CCCC1 | -14.3% (inactive)
94 | COc1ccc(Cn2cccc(NC(=O)Nc3ccc(C#N)cc3)c2=O)cc1 | 14.3% (inactive)
95 | Cn1c(=O)c2c(nc(OCc3cccnc3)n2Cc2ccccc2)n(C)c1=O | 52.4% (active)
96 | COc1ccc(CCn2nnnc2C(c2ccccc2)N2CCN(C)CC2)cc1OC (centres undefined) | -6% (inactive)
97 | COc1ccc(-n2c(SC)nc(O)cc2=O)cc1 | -81.1% (inactive)
98 | Cc1cc(C)c2cc(CN(Cc3cccs3)Cc3nnnn3CC3CCCO3)c(=O)[nH]c2c1 (centres undefined) | 75.5% (active)
99 | O=C(Cn1cncn1)N/N=C/c1c2ccccc2cc2ccccc12 | 63.7% (active)
